# Screening data (PubChem BioAssay)
# Compounds with a hit are over-represented: about 2.6% of the library has one in this group of screens.
# TROY NFkB inh = inhibitors of TROY-driven NF-kB signaling, primary screen, Q293 LMP1-TROYcd cells, NF-kB luciferase, uHTS | Q293 LMP1-TROYcd NF-kB luciferase reporter, 4 h | inhibition, % at 10 µM | 360,000 compounds, 0.98% hits;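 active = compounds whose plate-normalised and pattern-corrected inhibition of the luciferase reporter signal at the single screening dose is 50% or more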
# EWS-Fli block = EWS/Fli-driven NR0B1 reporter inhibitors, primary screen, A673 cells, NR0B1 luciferase, luminescence, MLPCN library | inhibition, % at 12.6 µM | viability-normalised | AID 651661, 2012 | 350,000 compounds, 0.67% hits;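 active = mean inhibition of at least 50% after viability correction, with every replicate also passing that limit; inconclusive = mean reaches 50% but only one of two replicates passes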;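 also: firefly luciferase signal divided by Alamar Blue viability fluorescence both relative to DMSO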
# TWEAK-Fn14 inh = inhibitors of TWEAK-Fn14 signaling, primary screen, luciferase reporter cells, uHTS. AID 1159606, 2016. inhibition, % at 10 µM. 360,000 compounds, 2% hits. TWEAK-stimulated Fn14 reporter cells, luciferase luminescence, 8 h; in the data active = inhibition above about 50%
# EBV LMP1 NFkB = EBV LMP1-driven NF-kappaB luciferase reporter inhibitors, primary screen, cell-based, luminescence, single point | inhibition, % at 12.5 µM | 350,000 compounds, 0.69% hits | LMP1-induced NF-kappaB luciferase reporter cells; in the data active = inhibition above about 41%; inconclusive = no clear call, values can overlap the other calls;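 also: 0% = neutral control wells and 100% = reference inhibitor control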
# LGR2 antag = inhibitors of bursicon-induced LGR2 CRE-luciferase signal, primary screen, cell-based, HEK293, CRE-luciferase reporter, bursicon stimulation. Drosophila bursicon receptor LGR2 (rickets). AID 720647, 2013. inhibition, % at 9.99 µM. bursicon-stimulated, 4 h. 380,000 compounds, 0.35% hits;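 active = drop in luminescence signal, shown as inhibition above about 50% in the replicate tests, limit read from the data, passing the limit was not always enough; inconclusive = probably only some replicates passing the limit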;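 also: agonist challenge used bursicon conditioned medium at about half maximal strength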
# * hit, by the source's call; u = inconclusive; x = not tested or not shown.
SMILES,TROY NFkB inh,EWS-Fli block,TWEAK-Fn14 inh,EBV LMP1 NFkB,LGR2 antag
O=C1C(=O)c2ccccc2-c2ccccc21,83.1*,82.1*,107.3*,86.1*,103.9*
COC(=O)[C@@H]1[C@@H](CO)[C@@H]2Cn3c(ccc(-c4ccc(F)cc4)c3=O)[C@H]1N2Cc1ccccc1,x,-5.5,x,x,-6.8
C=C1C(=O)O[C@H]2C[C@@H](C)[C@@H]3C=CC(=O)[C@@]3(C)C[C@H]12,x,59.0*,x,x,82.4*
COC(=O)[C@H]1[C@H](CO)[C@H]2Cn3c(ccc(-c4ccc(F)cc4)c3=O)[C@@H]1N2C(C)=O,x,2.9,x,x,-3.1
O=C(Cc1ccncc1)N1CCCCN2[C@H](CO)[C@H](c3ccc(C#Cc4ccccc4F)cc3)[C@H]2C1,x,1.1,x,x,-0.5
C=C1C(=O)O[C@@H]2C[C@@H](C)[C@@H]3C4OC4C(=O)[C@@]3(C)[C@@H](O)[C@H]12 (stereo partly specified),14.6,72.8*,96.9*,99.5*,84.7*
Cc1cccc(S(=O)(=O)N2[C@@H]3Cn4c(ccc(-c5ccncc5)c4=O)[C@H]2[C@@H](C(=O)O)[C@@H]3CO)c1,x,-4.4,x,x,0.8
CC1=Nc2ccccc2/C1=C/c1c(O)[nH]c(=O)[nH]c1=O,1.5,11.2,8.2,-9.3,4.6
CC1=CC2OC3CC4OC(=O)C=CC=CC(C(C)O)OCC(O)C5(C)OC5C(=O)OCC2(CC1O)C4(C)C31CO1 (stereo unspecified),83.0*,44.9,98.6*,97.5*,102.1*
COc1cc(/C=C/[N+](=O)[O-])ccc1OC(=O)c1cccnc1,65.9*,56.2*,47.4,17.5,x
C[C@]12CC[C@@H]3c4ccc(O)c(O)c4CC[C@H]3[C@@H]1CC[C@@H]2O,17.0,17.6,54.5*,-31.6,30.6
Cc1ccccc1S(=O)(=O)N1[C@@H]2c3ccc(-c4cccnc4)c(=O)n3C[C@H]1[C@H](CO)[C@H]2C(=O)O,x,-0.7,x,x,-8.7
C/C(=C\c1ccc(N(C)C)cc1)[N+](=O)[O-],3.9,52.0*,46.4,4.5,95.8*
O=c1[nH]c2ccccc2n1C1CCN(C(c2cccs2)c2nnnn2Cc2ccccc2)CC1 (stereo unspecified),35.4,32.5,37.4,x,41.3
COc1cc2c(c(OC)c1OC)-c1ccc(O)c(=O)cc1C(NC(C)=O)CC2 (stereo unspecified),24.5,59.2*,-24.9,-0.1,1.3
C=C1C(=O)O[C@@H]2C[C@@H](C)[C@@H]3C=CC(=O)[C@@]3(C)[C@@H](OC(=O)CC(=O)O[C@H]3[C@@H]4C(=C)C(=O)O[C@@H]4C[C@@H](C)[C@@H]4C=CC(=O)[C@]43C)[C@H]12,89.3*,55.5*,105.3*,92.5*,x
Fc1ccc2nc(-c3ccc(CN4CCC(n5nnc6ccccc65)CC4)cc3)c(-c3ccccc3)nc2c1,x,19.5,x,x,x
COc1ccc(C(CC(=O)N2CCC3(CC2)OCCO3)NS(=O)(=O)c2ccc(OC)cc2)cc1 (stereo unspecified),8.7,x,4.5,-3.5,x
O=c1[nH]c2ccccc2n1C1CCN(C(CCc2ccccc2)c2nnnn2C2CCCCC2)CC1 (stereo unspecified),53.4*,-0.4,69.3*,x,94.5*
COC(=O)[C@H]1[C@H](CO)[C@H]2Cn3c(ccc(-c4ccc(OC)cc4)c3=O)[C@@H]1N2C(=O)c1ccccc1F,x,4.4,x,x,-3.8
O=C1NC(=O)N(c2ccccc2)C(=O)/C1=C/C=C/c1ccco1,12.9,59.7*,14.4,-4.4,-9.0
CC1Oc2cc3c(-c4c(O)cc(O)c5c(O)c6c(cc45)OC(C)C(C)C6=O)c(O)cc(O)c3c(O)c2C(=O)C1C (stereo unspecified),12.5,x,68.3*,29.3,x
CCn1c(O)c(C=Nc2ccc(S(N)(=O)=O)cc2)c(=O)[nH]c1=S,52.5*,x,20.8,-7.2,-6.7
O=C(NN=Cc1ccc(N(CCCl)CCCl)cc1)c1cccnc1,-23.3,5.3,3.9,47.1*,-8.2
O=C(Cc1cccnc1)N1CCCCN2[C@@H](CO)[C@@H](c3ccc(C#CC4CC4)cc3)[C@@H]2C1,x,-9.3,x,x,x
SMILES,TROY NFkB inh,EWS-Fli block,TWEAK-Fn14 inh,EBV LMP1 NFkB,LGR2 antag
COc1ccc2c(c1)C(NC(C)=O)CCc1cc(OC)c(OC)c(OC)c1-2 (stereo unspecified),6.2,55.1*,-24.1,0.1,-4.5
O=C1NC(=O)C(=Cc2cccc(OCCOc3ccccc3)c2)C(=O)N1,-11.7,-31.8,-10.2,-17.3,-44.6
Cc1cccc(S(=O)(=O)N2[C@@H]3c4ccc(-c5ccccc5)c(=O)n4C[C@H]2[C@H](CO)[C@H]3C(=O)O)c1,x,0.7,x,x,-1.0
COC1CC2C=C(C)C=CC=CC(=O)NC(c3ccccc3)CC=CCCC(O)CC(=O)C2=C1O (stereo unspecified),49.9,55.4*,60.3*,x,22.1
O=C(CCN1CC=C(c2ccccc2)CC1)NCc1ccccc1,2.3,-6.4,9.7,-4.8,9.0
CNC(=O)Oc1cccc(-c2cn3cc(Cl)ccc3n2)c1,30.5,x,34.6,8.5,81.9*
CCCCCCOc1ccc(CN2CCN(CCO)CC2)cc1,56.3*,x,43.3,10.2,34.4
COc1cccc(-c2ccc3c(c2)C2c4cnnn4-c4ccccc4C(=O)N2CC3)c1 (stereo unspecified),x,58.9*,x,x,-5.9
C=C1C(=O)[C@@]23C[C@H]4[C@@H]5[C@@]6(C)CCC[C@@]57[C@@H]2[C@@H](O)[C@@H]1C[C@H]3[C@H]7N4C6,16.3,42.0,49.6,-2.6,59.0*
Cc1cc([N+](=O)[O-])c(Cl)cc1NC(=O)C(C)C,-0.5,x,4.3,-0.8,0.0
COC(=O)[C@H]1[C@H](CO)[C@H]2Cn3c(ccc(-c4ccccc4F)c3=O)[C@@H]1N2,x,-46.1,x,x,9.4
COC(=O)[C@H]1[C@H](CO)[C@H]2Cn3c(ccc(C4=CCCC4)c3=O)[C@@H]1N2Cc1ccccn1,x,-0.6,x,x,-1.9
COCc1cc(OC(=O)N(C)C)nc2c1c(C)nn2C,56.8*,5.6,-10.2,2.8,10.3
O=C1C(=O)c2cccc3cccc1c23,21.8,26.1,8.2,5.6,7.7
O=c1[nH]c(=O)n(-c2ccc(Br)cc2)c(O)c1C=NC(CO)(CO)CO,1.2,-8.0,-0.4,x,4.9
Cc1ccc(C(=O)C2CN(C)CC2C(=O)c2ccc(C)cc2)cc1 (stereo unspecified),41.9,x,-2.6,-8.7,x
CCN(CCCl)c1cc(CN(C)C)cc(NC(=O)c2ccc(C(=O)Nc3cc(CN(C)C)cc(N(CC)CCCl)c3)cc2)c1,54.2*,60.3*,99.1*,86.5*,95.1*
CC(C)c1ccc(C(c2c(O)c3ccccc3oc2=O)c2c(O)c3ccccc3oc2=O)cc1,68.5*,0.7,27.9,8.4,-3.7
